The values below come from ChEMBL document CHEMBL1157539, “Thousands of chemical starting points for antimalarial lead identification” (Nature, 2010).

As usually defined, the Inhibition is the percentage by which the read-out fell short of the control.

This assay concerns Plasmodium falciparum. Put plainly: GSK_TCMDC: Inhibition of Plasmodium falciparum Dd2 in whole red blood cells, using parasite LDH activity as an index of growth. Test compounds present at 2uM. The format is functional.
Turning to `COc1cc(C(=O)Nc2ccc3nc(N4CCN(C)CC4)cc(C)c3c2)cc(OC)c1OC`, the Inhibition came out at 79%.
Next, `CCc1sc(N2CCN(C)CC2)nc1C(=O)Nc1ccc(F)cc1C(F)(F)F.O=C(O)C(F)(F)F`: 98%; `Cc1cccc2nc(-c3ccc(-c4ccc(CN5CCCC(N)C5)cc4)cc3)[nH]c12.O=C(O)C(F)(F)F` (stereo not given): 100%; `COc1ccc(CNc2ccnc3cc(OC)ccc23)cc1`: 74%.
Take `CCC[C@@H]([C@@H](CC(C)C)C(=O)N[C@H](C(=O)Nc1nccs1)C(C)(C)SCCNC(=O)OCC)N(O)C=O`: the Inhibition is recorded as 97%.
With `Cc1cc(C)c2nc(N3CCC(C(=O)NCCCN4CCC(N5CCCCC5)CC4)CC3)sc2c1` the figure was 34%; with `CC(C)(C)OC(=O)Nc1cccc(-c2csc(NC(=N)N)n2)c1`, 83%; with `CC1(C)N=C(N)N=C(N)N1c1ccc(Oc2ccc(Cl)cc2)c(Cl)c1`, 20%.
Next, `O=C(C=Cc1ccc(Cl)c(Cl)c1)NCCCCCN1CCC(CCNC(=O)/C=C/c2ccccc2)CC1`: 1%.
For `CN(C)c1nc(NN=Cc2cc(Cl)ccc2O)nc(Nc2ccc(F)cc2)n1`, the Inhibition was 46%.
Next, `CON(CCCN(C)C)C(=N)N.Cl`: 0%; `CCN(CC)CCN(Cc1ccc(-c2ccc(C(F)(F)F)cc2)cc1)C(=O)Cn1c(CCc2ccc(F)c(F)c2)cc(=O)c2ccccc21.O=C(O)C(O)C(O)C(=O)O`: 26%; `O=C(NCCCCCN1CCC(c2c[nH]c3ccccc23)CC1)Nc1cccc(Cl)c1`: 0%.
`O=C(N[C@@H](CC1CCCCC1)C(=O)NCc1cccc2ccccc12)c1ccc(O)c(-c2ccc(Cl)c(Cl)c2)c1`: the Inhibition was found to be 99%.
Take `CN1CCCC(CN2CCN(Cc3ccc(-c4ccc(-c5nc6cc(F)ccc6[nH]5)cc4)cc3)CC2)C1.O=C(O)C(F)(F)F` (stereo not given): the Inhibition is 98%.
With `Br.CC(CCON1C(N)=NC(N)=NC1(C)C)c1ccc(Cl)cc1` (stereo not given) the figure was 97%; with `CC(C)CN(C)Cc1ccc(-c2ccc(-c3nc4ccccc4[nH]3)s2)cc1`, 76%.
On to `O=C(Nc1cccc(C(F)(F)F)c1)c1cccc(S(=O)(=O)NCC2CCCN(Cc3ccccc3)C2)c1.O=C(O)C(F)(F)F` (stereo not given), for which the Inhibition is 3%.
In turn, `CCCCN(CCCC)CCCN(CCCN(CCCC)CCCC)c1cc(C)nc(Nc2ccc3cc(Br)ccc3c2)n1.Cl` displayed an Inhibition of 99%.
Next, `CC(CCc1ccccc1)NCC(O)c1ccc2c3c(cccc13)S(=O)(=O)N2C.Cl` (stereo not given): 99%; `Cc1cccc2nc(-c3cccc(-c4ccc(C(=O)NCCc5ccc(O)c(=O)[nH]5)cc4)c3)[nH]c12`: 30%; `CC(C)(CN)c1nc(-c2ccc(Cl)c(O)c2)c(-c2ccnc(N)n2)[nH]1`: 95%.
Consider `CC(C)(C)CCOC(=O)N1CCc2c(cc(O)c(O)c2Cl)C(c2ccc(O)cc2)C1` (stereo not given), for which the Inhibition came to 95%.
Next, `Cc1ccc(C)c2sc(N(CCCn3ccnc3)C(=O)C=Cc3cccs3)nc12.Cl`: 93%.
With `O=C(NCC(c1ccc(C(F)(F)F)cc1)N1CCCC1)c1cc(-c2ccncc2)c(-c2cccc(O)c2)o1.O=C(O)C(F)(F)F` (stereo not given), the Inhibition is given as 53%.
With `O=C(Nc1cccc(CN2CCN(Cc3ccc(O)cc3)CC2)c1)c1ccc(Cl)c(Cl)c1.O=C(O)C(F)(F)F` the figure was 95%.
With `O=C(/C=C/c1ccc(Cl)c(Cl)c1)NCCCCCN1CCC(CCNC(=O)c2snnc2-c2ccccc2)CC1` the figure was 1%; with `CCOc1cc(Br)c(C(C)NC(=O)c2cccc(OC)c2)cc1OCC` (stereo not given), 37%.
For the compound `CCOc1cc(C(=O)N[C@@H](Cc2ccccc2)[C@H](O)CNC(C)(C)c2cccc(OC)c2)cc(N2CCCS2(=O)=O)c1`, the Inhibition is 99%.
With `CCN1CCc2c1cc(C(=O)N[C@@H](Cc1ccccc1)[C@H](O)CNC(C)(C)c1cccc(C(F)(F)F)c1)cc2N1CCCCS1(=O)=O` the figure was 99%; with `CN(C)Cc1ccc(-c2ccc(NC(=O)c3ccc4c(=O)n(Cc5ccccc5)cnc4c3)cc2)cc1`, 39%; with `Cl.Oc1ccc2ccccc2c1CNC1CCCCCC1`, 33%.
`CC(C)c1ccc(NC(=O)N2CCc3ccc(OCCN(C(C)C)C(C)C)cc32)c(Br)c1.O=C(O)C(F)(F)F` showed an Inhibition of 5%.
`COc1ccc(NC(=O)[C@H](Cc2ccccc2)Nc2nc(NCCN3CCCC3)ncc2C)cc1.O=C(O)C(F)(F)F`: the Inhibition is 9%.
Next, `COc1cc2ccccc2c(CNCCCCCCNCc2c(OC)c(OC)cc3ccccc23)c1OC.CS(=O)(=O)O`: 89%.
`COc1ccccc1NC(=O)Nc1cccc(-c2cccc(-c3nc4cccc(C)c4[nH]3)c2)c1` gave an Inhibition of 90%.
Next, `COc1ccc(CN2CCC(CNCCc3c(Cl)cccc3Cl)CC2)cc1.O=C(O)C(F)(F)F`: 69%; `CN(CCCNc1ccc(C(=O)Nc2ccc(C(F)(F)F)cc2)cc1[N+](=O)[O-])Cc1ccccc1`: 48%.
Consider `Cc1cc(N2CCCC2)nc(Nc2ccc(NC(=O)C3CCCC3)cc2)n1`, for which the Inhibition came out at 81%.
Next, `CN(CC(=O)Nc1cc(C(F)(F)F)ccc1-n1cncn1)Cc1ccc2ccccc2c1`: 99%.
